Measurements: PubChem BioAssay AID463173 (ICCB-Longwood Screening Facility, Harvard Medical School, 2010)
The whole screen tested about 52,000 compounds, of which about 4,300 (8.3%) were called active. Cut-off read from the data, not from the text of the source: active = survival mostly below about 52% (no sharp cut-off); inactive = mostly above about 56%. This excerpt belongs to a sample that is enriched for actives.

system: DeltatarO mutant; test: S. aureus survival, RN4220 and DeltatarO strains – OD600, teichoic acid synthesis inhibitors, primary screen (AID 463173); conditions: S. aureus RN4220 wild type/DeltatarO growth, OD600, 18 h, stronger effect = lower value, screened at 18.75 µg/mL (by protocol)

| SMILES | survival |
| --- | --- |
| O=C(C1CC1)N1c2ccccc2Sc2ccccc21 | 73% (inactive) |
| COc1cc(C2c3c(-c4ccccc4O)n[nH]c3C(=O)N2CCO)ccc1OCc1ccccc1 (configuration not stated) | 77% (inactive) |
| Cc1nn(CC(=O)NCc2ccc(N(C)C)cc2)c(=O)c2nn(-c3ccccc3)c(C)c12 | 83% (inactive) |
| CCOc1ccc(CNS(=O)(=O)c2ccc3c(c2)CCCN3C(C)=O)cc1 | 93% (inactive) |
| O=C(Nc1ccccc1F)c1ccc(-c2ccccc2)s1 | 81% (inactive) |
| CCOC(=O)c1nnc2c(-c3ccc(Cl)cc3)c(C)nn2c1C | 49% (inactive) |
| Cn1nc(CC(=O)Nc2ccc(N3CCN(C(=O)OC(C)(C)C)CC3)cc2)c2ccccc2c1=O | 84% (inactive) |
| COc1cc(Nc2nc(SCc3ccc(Cl)cc3)nc3ccccc23)cc(OC)c1 | 91% (inactive) |
| CCCSc1nnc2c(n1)OC(CC)N(C(C)=O)c1ccccc1-2 (configuration not stated) | 62% (inactive) |
| COC(=O)c1ccc(NC(=O)CCS(=O)(=O)c2ccc(Br)cc2)cc1 | 77% (inactive) |
| COc1ccc(S(=O)(=O)c2nnn(-c3cccc(Cl)c3)c2N)cc1 | 56% (inactive) |
| COc1ccc(CCn2c(=O)c3ccccc3n(CC(=O)Nc3cccc(C)c3)c2=O)cc1OC | 83% (inactive) |
| COc1ccc(-c2cc3nc(-c4ccc(C)cc4)cc(C(F)(F)F)n3n2)cc1 | 135% (inactive) |
| Cc1ccc(S(=O)(=O)Nc2nnc(CC(C)(C)C)s2)cc1 | 87% (inactive) |
| COc1cc(CN(C(=O)COc2ccccc2Cl)c2ccccn2)cc(OC)c1OC | 72% (inactive) |
| COc1ccc(CCN2C(=O)N(c3ccc(F)cc3)C(=O)C2CC(=O)Nc2ccccc2)cc1OC (configuration not stated) | 76% (inactive) |
| COc1ccc(CNC(=O)C(CC(C)C)NS(=O)(=O)c2ccc3c(c2)CCN3C(C)=O)cc1 (configuration not stated) | 92% (inactive) |
| Clc1cccc(-n2cc(-c3ccccc3)c3c(NC4CCCC4)ncnc32)c1 | 78% (inactive) |
| CCSc1nc2ccccc2c(OCc2cc(C(=O)OC)ccc2OC)c1C(=O)OC | -12% (active) |
| Cc1ccc(C)c(N2CCN(C(=O)c3cc(C)nc4c3c(C)nn4-c3cccc(F)c3)CC2)c1 | 8% (active) |
| CCc1cccc(-n2c(C)nc3c(cnn3-c3ccc(Cl)cc3)c2=O)c1 | -1% (active) |

| SMILES | survival |
| --- | --- |
| COc1ccc(Cn2ccc3nc(C)c(C(=O)N4CCN(c5ccccc5)CC4)cc3c2=O)cc1 | 85% (inactive) |
| CN(Cc1ccccc1)c1ccc(-c2nc(-c3ccncc3)no2)cc1[N+](=O)[O-] | 63% (inactive) |
| CCOC(=O)c1c(NC(=O)/C=C/c2ccc(OCC)cc2)sc2c1CCCC2 | 36% (active) |
| COc1ccc(NC(=O)c2cccn2-c2nnc(N3CCCCC3)s2)c(OC)c1 | 98% (inactive) |
| CCCn1ccc2c(OCC(=O)Nc3ccccc3C(=O)OCC)cccc2c1=O | 94% (inactive) |
| CC(C)NC(=O)Cn1c(SCC(=O)N2CCc3ccccc32)nc2ccccc21 | 97% (inactive) |
| O=C(O)c1cccc(Nc2ncnc3ccc(Br)cc23)c1 | 119% (inactive) |
| CCCOc1cccc(C(=O)Nc2cccc(NC(=O)c3ccc(Cl)cc3Cl)c2)c1 | 88% (inactive) |
| Cc1ccc(CCNC(=O)c2ccc(Cn3c(=O)c4cccn4c4cccnc43)cc2)cc1 | 52% (inactive) |
| CCCCOc1ccc(C(=O)Nc2sc3c(c2C(=O)OCC)CCCCC3)cc1 | 50% (inactive) |
| COc1ccc(C2c3c(-c4ccc(F)cc4)n[nH]c3C(=O)N2c2ccccc2)cc1OC (configuration not stated) | 124% (inactive) |
| O=C(c1ccccc1F)N1c2nc(-c3ccco3)nn2C2(CCCCC2)[C@@H]2CCCC[C@@H]21 | 69% (inactive) |
| Cc1nc2c(-c3ccccc3)c(C)[nH]n2c(=O)c1Cc1ccc(C(C)C)cc1 | 11% (active) |
| COc1ccc(C(=O)Nc2cc(-c3nc4ccccc4s3)ccc2OC)cc1 | 19% (active) |
| COc1ccccc1OCCCCn1c(C2CC(=O)N(c3ccccc3Cl)C2)nc2ccccc21 (configuration not stated) | 61% (inactive) |
| COc1ccc(-c2nnn(CC(=O)N(CC(=O)NCc3ccccc3)c3ccc4c(c3)OCCO4)n2)cc1OC | 69% (inactive) |
| Cc1cccc(C(=O)OCc2cc(=O)n3nc(C4CCCCC4)sc3n2)c1 | 78% (inactive) |
| COc1cc(NC(=O)c2noc3c2CC(C)CC3)c(OC)cc1Cl (configuration not stated) | 69% (inactive) |
| CCCCN(C)CC(O)Cn1cc(/C=C/C(=O)c2ccc(OCC)cc2)c2ccccc21 (configuration not stated) | 6% (active) |
| Cc1cccc(NC(=O)c2c(N)sc3c2CCC(C)C3)c1 (configuration not stated) | 59% (inactive) |
| CCOc1ccccc1NC(=O)C1=C(C)Nc2ncnn2C1c1sccc1C (configuration not stated) | 92% (inactive) |

| SMILES | survival |
| --- | --- |
| CN(CC(=O)Nc1cccc(C(F)(F)F)c1)S(=O)(=O)c1ccc2[nH]c3c(c2c1)CCCC3 | 94% (inactive) |
| COc1ccccc1NC(=O)CSc1nnc2c3ccccc3n(C(C)C)c2n1 | 33% (active) |
| CCc1ccc(NC(=O)Cn2nc(C(F)(F)F)c3c2CCCC3)cc1 | 94% (inactive) |
| O=C(CSc1nnc(-c2ccccc2Cl)o1)N1CCCc2ccccc21 | 35% (active) |
| COc1ccc(NC(=O)c2nnn(Cc3nc(-c4cc(OC)c(OC)c(OC)c4)oc3C)c2C)cc1 | 61% (inactive) |
| CC(=O)c1ccc(NC(=O)CC2Oc3ccc(C)cc3NC2=O)cc1 (configuration not stated) | 85% (inactive) |
| CCC1CCCCN1S(=O)(=O)c1ccc(NC(=O)c2cc(=O)c3c(C)cc(C)cc3o2)cc1 (configuration not stated) | 45% (inactive) |
| Cc1ccc(C(=O)Nc2nc3n(n2)C(c2ccc(F)cc2)C=C(c2ccccc2)N3)cc1 (configuration not stated) | 43% (active) |
| O=C(Nc1ccccc1C(=O)O)c1cccc(S(=O)(=O)N2CCCC2)c1 | 87% (inactive) |
| Cc1ccc(-c2nnn(CC(=O)NC(C)C)n2)cc1 | 83% (inactive) |
| CCOc1ccc(NC(=O)c2c(NC(=O)c3cccc(C)c3)sc3c2CCC3)cc1 | 160% (inactive) |
| CCCOc1ccc(NC(=O)CC2C(=O)N(c3ccccc3)C(=O)N2Cc2ccc(F)cc2)cc1 (configuration not stated) | 17% (active) |
| CC(C)(C)c1ccc(C(=O)NCC(c2ccco2)S(=O)(=O)c2ccccc2)cc1 (configuration not stated) | 101% (inactive) |
| Cc1cc(C)c(NC(=O)Nc2ccc3snnc3c2)c(C)c1 | 118% (inactive) |
| CSc1oc(-c2ccc(F)cc2)nc1S(=O)(=O)c1ccc(Br)cc1 | 41% (active) |
| CS(=O)(=O)N1CCN(c2ncnc3c(-c4ccc(Cl)cc4)nsc23)CC1 | 99% (inactive) |
| Cn1c(=O)n(C)c2cc(NS(=O)(=O)c3ccc(F)cc3)c(NCc3ccccc3)cc21 | 68% (inactive) |
| CC(C(=O)O)N1C(=O)NC2NC(=O)NC21 (configuration not stated) | 54% (active) |
| Cc1cc(C)cc(NC(=O)CSc2nc3ncccc3[nH]2)c1 | 76% (inactive) |
| COc1ccc(-c2cc(C(F)(F)F)nc(SCC(=O)Nc3ccc(C(C)=O)cc3)n2)cc1 | 59% (inactive) |
